Efflux pump inh – inhibitors of Candida efflux pumps in yeast, primary screen, S. cerevisiae, Nile Red, multiplex. S. cerevisiae Candida pump triplex. inhibition, % at 10 µM. 330,000 compounds, 0.44% hits. AID 485275, 2010;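 active = plate passing quality check with inhibition over a set limit, or well fluorescence over plate mean plus 4 SD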;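 also: Nile Red retained in pooled yeast measured as flow cytometry median fluorescence; higher means more Nile Red kept so more efflux inhibition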
AI-2 QS modul – Vibrio harveyi AI-2 quorum sensing modulators, primary screen, JMH597 strain, luminescence/OD600 ratio; Vibrio harveyi JMH597 AI-2 luminescence/OD600 ratio, 9 h; hits give low values; strain lacks LuxN and CqsS sensors; 0 = neutral-control median; activity change, % at 7.5 µM; 300,000 compounds, 0.4% hits; in the data active = activity change below about -75%, passing the limit was not always enough;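 also: luminescence divided by OD600 gain over 9 h not by final OD600 alone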
ATG4B inhibitor – ATG4B protease inhibitors, primary screen, biochemical, fluorescence, uHTS; Cysteine protease ATG4B (Homo sapiens), Q9Y4P1; ATG4B cleavage of LC3-PLA2, NBD-HPC fluorescence, 1 h; inhibition, % at 8.33 µM; 340,000 compounds, 0.51% hits; AID 504462, 2011; in the data active = inhibition above about 40%
Target sequence (Q9Y4P1 whole entry, looked up): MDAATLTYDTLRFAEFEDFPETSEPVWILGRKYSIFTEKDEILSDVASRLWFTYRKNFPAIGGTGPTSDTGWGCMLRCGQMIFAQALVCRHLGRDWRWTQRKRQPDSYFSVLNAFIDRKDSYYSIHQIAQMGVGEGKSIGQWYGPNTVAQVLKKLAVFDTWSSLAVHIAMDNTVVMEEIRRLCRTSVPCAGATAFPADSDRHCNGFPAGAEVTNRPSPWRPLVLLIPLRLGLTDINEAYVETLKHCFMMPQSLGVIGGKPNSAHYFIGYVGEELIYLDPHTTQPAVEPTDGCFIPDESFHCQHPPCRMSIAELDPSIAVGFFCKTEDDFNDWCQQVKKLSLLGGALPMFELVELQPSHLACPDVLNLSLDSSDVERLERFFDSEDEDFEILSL
SUMO Mot1 rescue – yeast Mot1-301 growth rescue at high temperature, primary screen, SUMOylation pathway inhibitor project, S. cerevisiae, ATP luminescence, 38.5C. S. cerevisiae Mot1-301 growth rescue; percent above DMSO median, 100 means doubled. growth rescue, % at 18.8 µM. 320,000 compounds, 1% hits. AID 2716, 2010;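 active = every valid replicate shows activation above 250% relative to neutral control wells; inactive = the rest, any valid replicate at or below 250%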
V-ATPase pH – regulators of yeast V-ATPase proton pumping, primary screen, pHLuorin cytosolic pH fluorescence; S. cerevisiae; response, % at 10 µM; 350,000 compounds, 0.37% hits; AID 504577, 2011; in the data active = response mostly above about 7.3%, no sharp cut-off; inactive = mostly below about 5.4%; also: actives read high
Cmpd fluor yeast – counter-screen for efflux pump inhibitors: compound fluorescence | shares compounds with Efflux pump inh | S. cerevisiae AD/pABC3, flow cytometry | fluorescence ratio to DMSO, % at 10 µM | 1,700 compounds, 4% hits;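 active = fluorescence ratio to DMSO above its plate's cutoff, the plate mean ratio plus 5 SD, cut at about 210% in these data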;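 also: unstained yeast with no Nile Red so the signal is compound autofluorescence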
CaMdr1 efflux inh – inhibitors of Candida albicans Mdr1 efflux, confirmation, flow cytometry, singleplex, Cherry Pick1 set | AID 588518, 2011 | 1,700 compounds, 1% hits | inhibition, % at 10 µM | S. cerevisiae AD/CaMDR1, Nile Red efflux | shares compounds with Efflux pump inh; in the data active = inhibition above about 26%;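 also: higher means more Nile Red retained so more efflux inhibition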
Cdr2 pump inh – inhibitors of Candida albicans Cdr2 efflux pump, confirmation, S. cerevisiae AD/CaCDR2, flow cytometry, cherry pick 1, singleplex | shares compounds with Efflux pump inh | Nile Red retention | Nile Red retention ratio vs DMSO, % at 10 µM | 1,700 compounds, 4% hits | AID 588520, 2011; in the data active = Nile Red retention ratio vs DMSO above about 190%;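 also: higher ratio means more blocking of Cdr2 efflux of the dye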
CaCdr1 efflux inh – inhibitors of Candida albicans Cdr1 efflux pump, confirmation, S. cerevisiae AD/CaCDR1, flow cytometry, cherry pick 1, singleplex | shares compounds with Efflux pump inh | Nile Red efflux | inhibition, % at 10 µM | 1,700 compounds, 1% hits;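 active = inhibition above the screen-wide mean plus twice its standard deviation, cut at about 32% in these data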
A number is an active result; - = inactive; . = no result given. Shown are actives, neighbours in structure and some others; about 2.5% of the full set was active somewhere.

SMILES	Efflux pump inh	AI-2 QS modul	ATG4B inhibitor	SUMO Mot1 rescue	V-ATPase pH	Cmpd fluor yeast	CaMdr1 efflux inh	Cdr2 pump inh	CaCdr1 efflux inh
CCC(Br)C(=O)Nc1ccc(OC)cc1 (configuration not stated)	-	-	-	-	-	.	.	.	.
COc1ccc(OC)c(-c2csc(NC(=O)CN3C(=O)C4CCCCC4C3=O)n2)c1 (configuration not stated)	0.4	-	-	-	-	-	-	-	-
COc1cc(/C=C/C(=O)O)ccc1O	-	-	-	-	-	.	.	.	.
COc1ccccc1CNC(=O)COc1ccccc1OC	1.0	-	-	-	-	-	-	-	-
C[C@]12CCC3c4ccc(O)cc4CCC3C1CC/C2=N\N (some centres not stated)	-	-	-	-	-	.	.	.	.
CC(NC(=O)/C=C/c1ccco1)c1nc2ccccc2n1Cc1c(Cl)cccc1Cl (configuration not stated)	11.4	-	-	-	-	-	-	-	-
COC(=O)N1[C@H](Cc2ccccc2)C=C[C@]1(C)C(=O)NCc1ccccn1	.	-	-	-	-	.	.	.	.
Cc1ccc(NC(=O)C[n+]2cc(-c3ccccc3)n3c2CCC3)cc1	-	-	-	-	-	.	.	.	.
CC(C)c1ccc(N=c2c([N+](=O)[O-])nn(-c3ccc4c(c3)OCCO4)n2O)cc1	-	-	-	-	-	.	.	.	.
Cc1ccc(/C=C\c2nccc3c2[nH]c2ccccc23)cc1	1.2	-	-	-	-	-	-	-	-
COc1ccccc1C(=O)O/N=C(\N)c1ccccn1	-	-	-	-	-	.	.	.	.
O=Cc1ccc(-n2cncn2)cc1	1.0	-	-	-	-	-	-	-	-
CCCC(=O)NC(=S)Nc1ccccc1N1CCOCC1	-	-	-	-	-	.	.	.	.
Cc1cc(C)cc(N(C(=O)Cn2nnc(-c3ccccc3)n2)C(C(=O)NC2CCCCC2)c2ccccn2)c1 (configuration not stated)	6.4	-	-	-	-	-	-	-	-
Cc1ccc(C(=O)N[C@H](C(=O)N2CCN(c3ccccc3F)CC2)C(C)C)cc1	-	-	-	-	-	.	.	.	.
O=C1CN(C(=O)COC(=O)CCSc2ccccc2Cl)c2ccccc2N1	-	-	-	-	-	.	.	.	.
O=C(Nc1cc(F)cc(F)c1)c1ccc(NCCc2ccccc2)c([N+](=O)[O-])c1	12.6	-	-	-	-	-	-	-	-
O=C(CS(=O)(=O)c1ccccc1)Nc1nnc(Cc2ccccc2)s1	-	-	-	-	-	.	.	.	.
CC(NC(=O)/C=C/c1ccco1)c1nc2ccccc2n1Cc1ccccc1F (configuration not stated)	-	-	-	-	-	.	.	.	.
CSc1cc(N2CCOCC2)nc(-c2ccccc2Cl)n1	-	-	-	-	-	-	-	-	-
Cc1cc(C)c(S(=O)(=O)Nc2ccc(O)c(Sc3ncn[nH]3)c2)c(C)c1	11.1	-	-	-	-	-	-	-	-
COc1ccc(CNC(=O)N2CCN(c3cccc(C)c3C)CC2)cc1OC	-	.	-	-	-	.	.	.	.
C/C(=N\NC(=O)CC1(C)OCCO1)c1cccs1	6.5	-	-	-	-	-	-	-	-
CCC1=C(c2cc(OC)c(OC)c(OC)c2)C2(CCCC2)C(=O)O1	0.8	-	-	-	-	-	-	-	-
CCC(C)N(C(=O)CSc1nnc(C)n1C)C1CCS(=O)(=O)C1 (configuration not stated)	-	-	-	-	-	.	.	.	.
CSCc1ccc(C(=O)NCCSc2ccc(Br)cc2)cc1	7.4	-	-	-	-	-	-	-	-
CCn1c(SCC(=O)Nc2ccc(C(=O)OC)cc2)nnc1-c1cccs1	-	-	-	-	-	.	.	.	.
